From PubChem BioAssay (NCI) come the findings set out here.

Holding throughout (assay): NCI-60 one-dose screen, 48 h (100 = growth as untreated, 0 = no growth, -100 = all killed)
Details in all cases: 10 µM unless noted

The test system of assay [1] is HCT-15 colon.
Assay [2] deals with HT29 colon.
Assay [3] relates to SNB-75 CNS.
Assay [4] has as its system U251 CNS.
Assay [5] has as its system PC-3 prostate.
Assay [6] relates to SK-MEL-5 melanoma.
Assay [7] has as its system UACC-62 melanoma.
The test system of assay [8] is LOX IMVI melanoma.
The test system of assay [9] is SK-MEL-28 melanoma.

This is part of a sample that, as a whole, favours compounds with a hit. Of some 83,000 tested, about 20% had one in any assay.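 Step 1: grow cells in 96-well plates. Step 2: add test compound at a single concentration. Step 3: incubate 48 h. Step 4: record percent growth.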 Unmarked numbers belong to inactive results. The source made the active and inactive calls. Rule for the calls: active = growth percent below 10; inactive = the rest.

For `Cc1ccc2c(c1)C(=O)c1c-2c(OCCCN(C)C)nc2ccccc12`, the growth in assay [1] is -17.8% (active); in assay [2], -33% (active); in assay [3], 38.5%; in assay [4], 4.38% (active); in [5], 18.6%; in [6], 28.5%. Besides, the results for the growth in assay [7], in assay [8] and in assay [9] were -66% (active), -71.9% (active) and -54% (active), respectively.
For `O=C(O)c1cccc2c1-c1ccccc1C2=O`, the growth in assay [1] is 95.7%; in [2], 103%; in assay [3] it was 86.8%; in assay [4] it was 95.7%; in assay [5], 94%; in [6], 102%. Also, the growth in assay [7] was 90.1%; in assay [8], 97.5%; in [9], 109%.
As for `O=c1c(/C=C/c2ccco2)nnc(SCCN2CCOCC2)n1/N=C/c1ccc([N+](=O)[O-])cc1`, the growth in [1] is 99%; in assay [2], 106%; in [3], 99.9%; in assay [4] it was 104%; in [5] it was 96.5%; in [6] it was 91.1%. The figures for the growth in assay [7], in assay [8] and in [9] were 96.2%, 106% and 104%, respectively.
As to `CC/C(=C(\c1ccccc1)c1ccc(OCCNC)cc1)c1ccccc1`, the growth was -94.3% (active) in [1]; -89.8% (active) in [2]; -81.7% (active) in [3]; -80.3% (active) in assay [4]; -67.6% (active) in [5]; -99.8% (active) in [6]. Moreover, the growth in assay [7] is -99.1% (active); in assay [8], -100% (active); in [9], -98.5% (active).
As for `O=C1C=CC(Nc2ccccc2[N+](=O)[O-])C1Nc1ccccc1[N+](=O)[O-]` (stereo not given), the growth is -86.6% (active) in assay [1]; -32.3% (active) in assay [2]; 36.9% in assay [3]; 72.4% in [4]; 51.6% in assay [5]; 45% in assay [6]. Further, the results for the growth in [7], in assay [8] and in assay [9] were -68.9% (active), -97.3% (active) and -92.9% (active), respectively.
With `CCN(CC)CC(C)(C)C(=O)/C=C/c1ccccc1`, the growth in assay [1] was 21.2%; in [2] it was 49%; in assay [3], 81.6%; in assay [4], 86.4%; in [5] it was 69%; in assay [6], 81.9%. In addition, the growth is 39.8% in assay [7], -2.72% (active) in [8] and 67.8% in [9].
For `CCN(CC)Cc1cc(Nc2c3ccccc3nc3cc(Cl)ccc23)ccc1O`, the growth in [1] is -28.6% (active); in [2] it was -38.3% (active); in assay [3] it was -100% (active); in assay [4], -51.6% (active); in assay [5] it was -41.5% (active); in assay [6] it was -100% (active). The growth was -97.2% (active) in assay [7], -86.5% (active) in [8] and -79.3% (active) in assay [9].
As to `Cn1c2ccccc2c2c3c(c4c5ccccc5[nH]c4c21)C(=O)N(N)C3=O`, the growth in [1] was 68.2%; in assay [2], 60.3%; in assay [3] it was 63.9%; in assay [4], 37.3%; in [5], 59.6%; in assay [6], 31%. The growth is 22.6% in [7], 23.4% in assay [8] and 66.5% in assay [9].
For the molecule `CN1Cc2c(cc(CN3CCCCC3)n2C)C(c2ccc(Br)cc2)C1` (stereo not given), the growth in assay [1] was 67.7%; in assay [2] it was 49.6%; in [3], 70.3%; in [4], 86.4%; in [5], 82.9%; in [6], 61.2%. Also, the growth in assay [7] was -16.1% (active); in assay [8], 68.2%; in assay [9] it was 54.3%.
On to `CC#CC#Cc1cccc(=O)o1`, for which the growth in assay [1] is 36.1%; in [2] it was 45.3%; in assay [3], 82.4%; in [4], 75.1%; in [5], 78.6%; in [6], 70.3%. Further, the growth in assay [7] was 40.8%; in assay [8] it was 61.5%; in [9], 23.9%.
On to `COc1ccc(CCN2CC=Cn3c2nc2ccccc2c3=O)cc1`, for which the growth in [1] is 15.9%; in [2], 12.9%; in assay [3] it was 37.1%; in [4] it was 27.6%; in [5], 34.1%; in assay [6], -13.8% (active). Moreover, the growth in [7] is 31.8%; in assay [8] it was 14.1%; in [9], 78.7%.
Consider `Oc1ccccc1N=Cc1c(O)ccc2ccccc12`, for which the growth is 77.8% in [1]; 82.9% in [2]; 69.8% in [3]; 83.3% in assay [4]; 61.3% in [5]; 77.3% in assay [6]. For the same molecule, the growth in assay [7] is 63.8%; in assay [8], 61.7%; in assay [9], 113%.
`CCCCCCCCCCCCCCCC(=O)OCC1OC(n2cnc3c(=S)nc(N)[nH]c32)C(OC(=O)CCCCCCCCCCCCCCC)C1OC(=O)CCCCCCCCCCCCCCC` (stereo not given): the growth in [1] was 55.1%; in assay [2] it was 37.7%; in [3] it was 78.2%; in [4], 83.7%; in assay [5], 78.8%; in assay [6] it was 96.7%. Further, the growth in [7] was 31.7%; in [8], 21.7%; in assay [9] it was 130%.
Consider `CNC(=O)c1cc(Oc2ccc3nc(NC(=O)Nc4ccc(N5CCC(N(C)C)CC5)cc4)sc3c2)ccn1`, for which the growth in assay [1] is 74.8%; in [2] it was 20.1%; in assay [3], 86.4%; in [4], 57.6%; in [5], 95.1%; in assay [6], 86.1%. Besides, the growth is 99.2% in [7], 69.9% in assay [8] and 87.7% in assay [9].
As for `CCOC(=O)Cc1cnn(C)c1NC(=O)c1ccc(Cl)cc1NC(C)=O`, the growth in assay [1] was 110%; in assay [2] it was 110%; in assay [3] it was 76%; in assay [4], 111%; in assay [5] it was 94.6%; in [6], 95.3%. In addition, the results for the growth in [7], in assay [8] and in assay [9] were 99.7%, 107% and 130%, respectively.
